BoNT F protease = BoNT F light chain protease inhibition; Multiplex microsphere protease cleavage assay, flow cytometry; inhibition, % at 10 µM; 360,000 compounds, 0.22% hits; AID 588497; in the data active means inhibition above about 35%, passing the limit was not always enough; inconclusive means no clear call, values can overlap the other calls; further: plate controls were buffer without enzyme for full effect and enzyme alone for no effect
Anthrax LF inh2 = inhibitors of Bacillus anthracis lethal factor protease; multiplex microsphere protease cleavage assay, LF; inhibition, % at 10 µM; 360,000 compounds, 0.12% hits; AID 588501; further: plate controls were buffer without enzyme for full effect and enzyme alone for no effect
Target sequence (P15917 whole entry, looked up): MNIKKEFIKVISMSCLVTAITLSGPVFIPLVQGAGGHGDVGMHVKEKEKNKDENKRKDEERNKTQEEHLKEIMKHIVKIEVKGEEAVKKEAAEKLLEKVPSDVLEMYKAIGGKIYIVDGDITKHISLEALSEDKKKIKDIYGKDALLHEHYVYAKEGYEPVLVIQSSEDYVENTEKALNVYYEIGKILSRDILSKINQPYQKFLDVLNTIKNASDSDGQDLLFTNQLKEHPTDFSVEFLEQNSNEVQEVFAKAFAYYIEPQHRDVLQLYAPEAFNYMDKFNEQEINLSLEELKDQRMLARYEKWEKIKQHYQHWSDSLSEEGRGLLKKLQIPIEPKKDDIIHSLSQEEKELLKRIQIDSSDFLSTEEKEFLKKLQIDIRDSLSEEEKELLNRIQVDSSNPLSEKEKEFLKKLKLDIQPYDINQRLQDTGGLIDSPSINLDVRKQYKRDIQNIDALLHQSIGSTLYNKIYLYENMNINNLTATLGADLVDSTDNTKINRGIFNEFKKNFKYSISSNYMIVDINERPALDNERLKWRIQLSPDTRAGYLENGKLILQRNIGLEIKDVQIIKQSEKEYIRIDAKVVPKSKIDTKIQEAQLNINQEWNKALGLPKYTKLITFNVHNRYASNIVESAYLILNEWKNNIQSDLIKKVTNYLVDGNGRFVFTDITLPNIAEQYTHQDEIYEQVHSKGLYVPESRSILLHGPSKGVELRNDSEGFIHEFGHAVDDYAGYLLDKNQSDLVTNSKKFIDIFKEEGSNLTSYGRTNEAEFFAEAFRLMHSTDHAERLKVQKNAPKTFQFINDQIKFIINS
Autofluor counter = counter-screen for toxin protease inhibitors: compound fluorescence; compound autofluorescence counterscreen, microsphere flow cytometry; hits give high values; fluorescence intensity (concentration not given with the values); 360,000 compounds, 3.1% hits; AID 624483; in the data active means fluorescence intensity above about 16000; inconclusive means no clear call, values can overlap the other calls
BoNT A protease = inhibitors of Botulinum neurotoxin A light chain protease. multiplex microsphere protease substrate cleavage, flow cytometry. inhibition, % at 10 µM. 360,000 compounds, 0.17% hits. AID 588499; further: plate controls were buffer without enzyme for full effect and enzyme alone for no effect
* hit, by the source's call; ? = inconclusive. Compounds with a hit are over-represented: about 3.5% of the library has one in this group of screens. Unless noted, no stated cut-off is given here; in the data, active means inhibition above about 30%; inconclusive means no clear call, values can overlap the other calls; inactive means below that.

SMILES	BoNT F protease	Anthrax LF inh2	Autofluor counter	BoNT A protease
CCCNC(=O)c1c(N)n(-c2ccc3c(c2)OCO3)c2nc3ccccc3nc12	-1	-4	21855*	?
CCSc1ncnc2c1oc1ccccc12	10	-15	16868*	7
Clc1ccc(CSc2nncn2-c2ccccn2)cc1	-3	0	23849*	0
NC(=O)c1nn(-c2ccccc2)c(=O)cc1O	0	0	22915*	0
Oc1ccc(Br)cc1Cn1nnc2ccccc21	?	-2	3573	2
O=C(CN1C(=O)CCSc2ccccc21)Nc1ccccc1	-7	-1	11204	-1
Cc1cccc(S(=O)(=O)c2c(N)n(/N=C/c3ccco3)c3nc4ccccc4nc23)c1	5	-1	22583*	3
CCOC(=O)C1CCCN(C(=O)c2ccc3ncsc3c2)C1 (centres undefined)	7	-1	2769	0
COc1ccnc2c1c(=O)n(Cc1ccc(Cl)cc1Cl)c(=O)n2C	-1	0	6143	-2
COc1cccc(NS(=O)(=O)c2c(C)cc(C)cc2C)c1	-2	-1	20856*	-1
O=C(CCC1CCCN(C(=O)c2cccc(F)c2)C1)N1CCN(c2ccccn2)CC1 (centres undefined)	-7	-1	6455	-1
N/C(Cc1ccc(Cl)cc1)=N\OC(=O)c1ccccc1	42*	-1	4345	1
CCC(=O)Nc1cc(OC)c(NC(=S)Nc2ccccc2CC)cc1OC	-4	-1	3944	0
COc1ccc(CC(C)Nc2cccc(SC)c2)cc1 (centres undefined)	-13	-5	3723	0
N#C/C(=C/c1ccc(C(=O)O)cc1)C(=O)NCc1ccccc1	-9	-2	17589*	?
COc1ccc(C(=O)Oc2cc(C)c(CN3CCOCC3)cc2C)cc1OC	-15	-7	3972	0
CC(=O)Nc1ccc(S(=O)(=O)N2CCCN(S(=O)(=O)c3ccc(NC(C)=O)cc3)CC2)cc1	10	6	9007	1
c1ccc(Nc2cc(-c3ccccc3)nc3ncnn23)cc1	-5	-4	16695*	?
c1ccc(-c2nnc3sc(CN4CCC5(CC4)OCCO5)cn23)cc1	-1	0	20544*	-1
CCOC(=O)c1sc(=S)n(-c2cc(F)ccc2F)c1N	-5	-3	24008*	-1
CCOC(=O)c1sc(NC(=O)CSc2nc3ccccc3o2)c(C(=O)OCC)c1C	-10	1	2443	0
O=C(NC1(C(F)(F)F)Oc2ccccc2O1)N1CCC2(CC1)OCCO2	-2	1	21302*	-2
CNC(=O)C(C)NS(=O)(=O)c1ccc(F)cc1 (centres undefined)	-5	-1	21451*	-4
COc1ccc(Cl)cc1NC(=O)NCc1ccco1	-5	-2	2318	0
COc1cc2ccccc2cc1C(=O)Nc1ccc(C)cc1	-29	-8	4265	-4
SMILES	BoNT F protease	Anthrax LF inh2	Autofluor counter	BoNT A protease
COc1ccc(C(=O)NCc2ccccc2OC)c(OC)c1	-3	-2	20943*	?
O=C(CSCC(=O)N1CCN(c2ccccc2)CC1)Nc1nc(-c2ccc(Cl)s2)cs1	4	4	5884	0
CCCn1c(SCC(=O)N2CCc3ccccc3C2)nc2c1c(=O)n(C)c(=O)n2C	-1	-1	23593*	-1
Cc1c(NC(=O)C(C)OC(=O)C(NC(=O)c2ccco2)C(C)C)c(=O)n(-c2ccccc2)n1C (centres undefined)	3	-2	22112*	?
Cc1noc(C)c1C(=O)NC1CCCc2ccccc21 (centres undefined)	-5	0	21318*	-4
O=C(COc1ccc(F)cc1F)N1CCCCCCC1	-10	10	3613	0
COc1ccc(-c2nc3cc(NC(=O)Cc4ccc(OC)c(OC)c4)ccc3o2)cc1	-3	-3	16446*	-1
CC(C)CCOc1ccc(C2(C)NC(=O)NC2=O)cc1 (centres undefined)	-24	6	4675	0
Cc1coc(C)c1C(=O)Nc1ccc2ccccc2c1	-2	2	6017	0
Cc1cc(Cl)ccc1NC(=S)N1CCN(C(=O)c2ccco2)CC1	-13	-3	5657	0
c1ccc(Sc2nc(N3CCCCC3)nc(N3CCCCC3)n2)nc1	4	-7	19461*	?
O=C1CN(C(=O)CN2CCN(S(=O)(=O)c3ccccc3)CC2)c2ccccc2N1	0	0	3525	0
Cc1cc(C(=O)N2CCN(C/C=C/c3ccccc3)CC2)no1	0	1	19463*	1
O=C(Cc1c(F)cccc1Cl)NC1CCN(Cc2ccccc2)CC1	-11	-1	6698	-7
CN1C(=O)CC(NNC(=O)c2ccc(Cl)cc2)C1=O (centres undefined)	-10	-3	22298*	-9
CCNC(=O)CN(CCc1ccccc1)S(=O)(=O)c1ccc(OC)cc1	3	-3	16480*	0
c1ccc(CNc2ncnc3c2oc2ccccc23)nc1	-1	-4	22122*	?
COc1ccccc1Nc1nc2ccc(C)cc2cc1C#N	24	1	?	6
Cc1ccc(C(=O)N(c2ccccn2)C(C)c2ccco2)cc1C (centres undefined)	4	-3	21171*	?
O=C(CN1C(=O)NC2(CCCCCC2)C1=O)c1ccc(Cl)cc1	7	2	?	0
CC(C)(C)OC(=O)N1CCC(C(=O)N2CCC[C@H]2C(=O)O)CC1	6	0	20337*	3
Cc1nn(CC(N)=O)c(=O)c2ccccc12	-5	-4	2840	0
CCN(CC)C(=O)C1CCCN(Cc2ccc(OC)c(C)c2C)C1 (centres undefined)	2	-1	21287*	?
Cc1ccc(-c2nc(C#N)c(NCCN3CCCCC3)o2)cc1	-11	-3	22423*	?
Cc1cc(NC(NC(=O)c2ccco2)(C(F)(F)F)C(F)(F)F)no1	-4	0	17442*	-2
SMILES	BoNT F protease	Anthrax LF inh2	Autofluor counter	BoNT A protease
CN1CCN(Cc2c(O)ccc3c(-c4ccccc4)cc(=O)oc23)CC1	-2	-4	23428*	?
COC(=O)c1ccccc1NC(=O)CN(C)Cc1ccccc1	-2	-2	1920	0
COc1ccc(N(C)S(=O)(=O)c2c(C)[nH]c(=O)[nH]c2=O)cc1	10	5	4122	0
CN(C)CCN(C)Cc1c2ccccc2c(CN(C)CCN(C)C)c2ccccc12	3	-7	2999	33*
CCOC(=O)Cc1cc(=O)c2c(=O)n(-c3ccccc3)[nH]c2[nH]1	2	-2	22135*	2
COc1ccccc1-c1nnc(SCC(=O)Nc2c(Cl)cccc2Cl)o1	4	-2	19236*	3
COc1cc(OC)c(N(C)C(=O)c2cn(C)c(=O)c3cc(OC)c(OC)cc23)cc1Cl	-3	-1	4150	-3
Cc1ccc(NC(=S)NC(=O)c2ccc(Br)o2)c(C)c1	0	-3	4549	0
COC(=O)c1ccccc1NC(=O)C1CCC(=O)N1S(=O)(=O)c1ccc(C)cc1 (centres undefined)	1	0	16363*	?

High-throughput results as filed in PubChem BioAssay.
